# Measurements from PubChem BioAssay (Tox21).
# “And” between values parts separate entries of the source, which are not always exact repeats. Equal entries are not always repeated. Records with an inconclusive call do not appear. Where a call stands in place of a potency, no number is given. More than one record can exist for a structure, and the calls need not agree. The source made the active and inactive calls. Unless noted, calls come from the whole dose curve; as a rule, active = well fitted curve in the direction sought with a large enough effect in the repeat runs; inconclusive = weak or mixed curves; inactive = no such curve, though single readings can be large; an effect the other way counts as inactive or inconclusive.
# Experiments:
# [1] = qHTS assay to identify small molecule agonists of the hypoxia (HIF-1) signaling pathway - cell viability counter screen (AID 1224844; calls by dose curve; note: nearly all actives have a fitted effect of over 50% in size)
# Procedure, shortened: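 Multiplexed with the HRE beta-lactamase assay, this viability read used CellTiter-Glo luminescence (30 min, RT) on HRE-bla ME-180 cells treated 17 hrs with compounds in 0.5% dialyzed FBS medium.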
# [2] = qHTS assay to identify small molecule agonists of H2AX - cell viability counter screen (AID 1224847; calls by dose curve; note: nearly all actives have a fitted effect of over 30% in size; note: potency is the fitted concentration of half-maximal effect)
# Procedure, shortened: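 After overnight plating of 1000 CHO-K1 cells per well, a 15-concentration compound series was applied for 3 hr at 37C. Luminescence from CellTiter-Glo, read following 30 min at room temperature, reflected cell viability.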
# [3] = qHTS assay to identify small molecule antagonists of the estrogen related receptor (ERR) signaling pathway from Tox21 library (AID 1224848); note: nearly all actives have a fitted effect of over 50% in size; note: potency is the fitted concentration of half-maximal effect
# Procedure, shortened: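 Reading was by luminescence 30 min after ONE-Glo addition. Before that, ERR cells at 2,000 per well had rested 6 h at 37 C/5% CO2 and then received pin-tooled compounds in DMSO for 18 h at 37 C.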
# [4] = qHTS assay to identify small molecule agonists of the estrogen related receptor (ERR) signaling pathway from Tox21 library (AID 1224849; calls by dose curve; note: nearly all actives have a fitted effect of over 15% in size); settings: ERR reporter cell line, ONE-Glo luciferase, 18 h
# Procedure, shortened: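 Six hours post-seeding at 37 C/5% CO2, ERR cells receive DMSO-solubilised compounds; after 18 h at 37 C, ONE-Glo reagent is applied and luminescence recorded.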
# [5] = qHTS RealTime-Glo MT Cell Viability Assay in HepG2 cells - 24 hour (AID 1224867); note: nearly all actives have a fitted effect of over 50% in size
# Procedure, shortened: (§1)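 HepG2 cells (600/well) were dispensed with RealTime-Glo reagents, incubated 5 h at 37 °C, then treated with compounds in DMSO for up to 40 h. Nonlytic NanoLuc luminescence reflecting viable cells was read at each stated time point.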
# [6] = qHTS RealTime-Glo MT Cell Viability Assay in HEK293 cells - 32 hour (AID 1224868); note: nearly all actives have a fitted effect of over 50% in size; note: potency is the fitted concentration of half-maximal effect
# Procedure, shortened: (§2)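 HEK293 cells seeded with NanoLuc/prosubstrate reagent, rested 5 h at 37 C, then dosed and kept at 37 C up to 40 h. Nonlytic real-time luminescence from viable cells read at 0, 8, 16, 24, 32 and 40 h.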
# [7] = A CellTox Green Cytotoxicity Assay to monitor cytotoxicity in HEK293 cells - 0 hour (AID 1224869); note: nearly all actives have a fitted effect of over 50% in size
# Procedure, shortened: (§3)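 Seeding of HEK293 cells together with cytotoxicity dye preceded a 5 h incubation at 37 C/5% CO2. Test compounds in DMSO were then added and fluorescence monitored across 40 h.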
# [8] = qHTS RealTime-Glo MT Cell Viability Assay in HepG2 cells - 40 hour (AID 1224870); note: nearly all actives have a fitted effect of over 50% in size
# Procedure, shortened: (§4)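 Real-time viability: cells seeded at 600 per well together with NanoLuc and cell-permeant prosubstrate, compounds added after 5 h incubation. Luminescence tracked at 0, 8, 16, 24, 32 and 40 h of exposure.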
# [9] = A CellTox Green Cytotoxicity Assay to monitor cytotoxicity in HEK293 cells - 40 hour (AID 1224871); note: nearly all actives have a fitted effect of over 45% in size; note: potency is the fitted concentration of half-maximal effect
# Procedure, shortened: as §3
# [10] = qHTS RealTime-Glo MT Cell Viability Assay in HepG2 cells - 8 hour (AID 1224873); note: nearly all actives have a fitted effect of over 55% in size
# Procedure, shortened: as §4
# [11] = qHTS RealTime-Glo MT Cell Viability Assay in HEK293 cells - 40 hour (AID 1224874); settings: RealTime-Glo luminescence; max response: stronger effect = lower value; note: nearly all actives have a fitted effect of over 50% in size; note: potency is the fitted concentration of half-maximal effect
# Procedure, shortened: (§5)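 Tox21 screen in HEK293 using RealTime-Glo MT chemistry, with cells and reagent co-dispensed. Luminescence proportional to viable cell number was captured at intervals during 40 h compound exposure at 37 C.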
# [12] = A CellTox Green Cytotoxicity Assay to monitor cytotoxicity in HEK293 cells - 24 hour (AID 1224875); note: nearly all actives have a fitted effect of over 45% in size
# Procedure, shortened: as §3
# [13] = A CellTox Green Cytotoxicity Assay to monitor cytotoxicity in HepG2 cells - 16 hour (AID 1224876); note: nearly all actives have a fitted effect of over 45% in size
# Procedure, shortened: (§6)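 Nonlytic assay: viable cells exclude the dye, so fluorescence scales with cell death. HepG2 at 600 cells/well, compounds added after 5 h, signal read across 40 h.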
# [14] = qHTS RealTime-Glo MT Cell Viability Assay in HepG2 cells - 32 hour (AID 1224877); note: nearly all actives have a fitted effect of over 55% in size
# Procedure, shortened: as §1
# [15] = A CellTox Green Cytotoxicity Assay to monitor cytotoxicity in HepG2 cells - 24 hour (AID 1224878); note: nearly all actives have a fitted effect of over 45% in size
# Procedure, shortened: as §6
# [16] = qHTS RealTime-Glo MT Cell Viability Assay in HEK293 cells - 16 hour (AID 1224872); note: nearly all actives have a fitted effect of over 50% in size; note: potency is the fitted concentration of half-maximal effect
# Procedure, shortened: as §2
# [17] = A CellTox Green Cytotoxicity Assay to monitor cytotoxicity in HepG2 cells - 40 hour (AID 1224879); note: nearly all actives have a fitted effect of over 40% in size
# Procedure, shortened: as §6
# [18] = qHTS RealTime-Glo MT Cell Viability Assay in HEK293 cells - 0 hour (AID 1224880)
# Procedure, shortened: as §5
# [19] = qHTS assay to identify small molecule agonists of the hypoxia (HIF-1) signaling pathway (AID 1224846; active = well fitted activation curve with a large enough effect in the signal ratio in the repeat runs, not every such curve was filed as active; the % refers to the signal ratio)
# Procedure, shortened: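 Hypoxia-pathway activation was scored as increased beta-lactamase from an HRE-controlled reporter in ME-180 cells; plated at 2,000 cells per well with 0.5% dialyzed FBS, they were exposed 17 hrs to compounds and then given CCF4-AM.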
# [20] = qHTS assay to identify small molecule agonists of H2AX (AID 1224845; active = well fitted activation curve with a large enough effect in the signal ratio in the repeat runs, not every such curve was filed as active; the % refers to the signal ratio)
# Procedure, shortened: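 Phospho-H2AX Ser139 measured by HTRF (ex 320 nm; em 665 and 620 nm) after 24 hr antibody incubation. Compounds, 15 concentrations, 0.76% DMSO, were applied to CHO-K1 cells for 3hr at 37C before lysis.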
smiles,measurement,setting,value
O=C(/C=C/C=C/c1ccc2c(c1)OCO2)N1CCCCC1,Potency,[1],inactive
same,Potency,[2],inactive
same,Potency,[3],inactive
same,"activity change, positive = activation",[4]; at 92.4 µM (top of the series),24.4% (active) and 12.9% (active)
same,Potency,[5],inactive
same,Potency,[6],55.1 µM (active)
same,Potency,[7],inactive
same,Potency,[8],inactive
same,Potency,[9],inactive
same,Potency,[10],inactive
same,Potency,[11],55.1 µM (active)
same,Potency,[12],inactive
same,Potency,[13],inactive
same,Potency,[14],inactive
same,Potency,[15],inactive
c1cc(N(CC2CO2)CC2CO2)ccc1OCC1CO1 (stereo not given),Potency,[2],inactive
same,Potency,[3],61.2 µM (active) and 54.5 µM (active)
same,"activity change, positive = activation",[4]; at 92.4 µM (top of the series),-51.1% (inactive) and -59.2% (inactive)
same,Potency,[5],inactive
same,Potency,[6],24.6 µM (active) and 21.9 µM (active)
same,Potency,[7],inactive
same,Potency,[8],inactive
same,Potency,[9],inactive
same,Potency,[16],inactive
same,Potency,[10],inactive
same,Potency,[11],19.5 µM (active) and 15.5 µM (active)
same,Potency,[12],inactive
same,Potency,[13],inactive
same,Potency,[14],inactive
same,Potency,[15],inactive
same,Potency,[17],inactive
same,Potency,[18],inactive
Nc1ccc(Nc2ccccc2)cc1,Potency,[1],inactive
same,Potency,[19],inactive
same,Potency,[2],89.8 µM (active) and 50.5 µM (active)
same,Potency,[5],inactive
same,Potency,[6],48.5 µM (active)
same,Potency,[7],inactive
same,Potency,[8],inactive
same,Potency,[9],inactive
same,Potency,[16],43.2 µM (active)
same,Potency,[10],inactive
same,Potency,[11],48.5 µM (active)
same,Potency,[12],inactive
same,Potency,[13],inactive
same,Potency,[14],inactive
same,Potency,[15],inactive
same,Potency,[17],inactive
CN(C)c1nc(N(C)C)nc(N(C)C)n1,Potency,[1],inactive
same,outcome,[20],inactive
same,Potency,[2],inactive
same,Potency,[5],inactive
same,Potency,[6],inactive
same,Potency,[7],inactive
same,Potency,[8],inactive
same,Potency,[9],inactive
same,Potency,[16],inactive
same,Potency,[10],inactive
same,max response,[11],-18.5% (inactive) and -1.64% (inactive)
same,Potency,[12],inactive
same,Potency,[13],inactive
same,Potency,[14],inactive
same,Potency,[15],inactive
same,Potency,[17],inactive
CC(=O)O[C@]1(C(C)=O)CC[C@H]2[C@@H]3C=C(Cl)C4=CC(=O)[C@@H]5C[C@@H]5[C@]4(C)[C@H]3CC[C@@]21C,Potency,[1],inactive
same,outcome,[20],inactive
same,Potency,[6],24.5 µM (active) and inactive
same,Potency,[7],inactive
same,Potency,[8],inactive
same,Potency,[9],inactive
same,Potency,[16],21.9 µM (active) and inactive
same,Potency,[10],inactive
same,Potency,[11],21.9 µM (active)
same,Potency,[12],inactive
same,Potency,[13],inactive
same,Potency,[14],inactive
same,Potency,[15],inactive
same,Potency,[17],inactive
same,Potency,[18],inactive
C#C[C@]1(O)CC[C@H]2[C@@H]3CCC4=Cc5oncc5C[C@]4(C)[C@H]3CC[C@@]21C,Potency,[1],inactive
same,outcome,[20],inactive
same,Potency,[2],89.8 µM (active)
same,Potency,[3],24.3 µM (active) and 23.7 µM (active)
same,"activity change, positive = activation",[4]; at 42.5 µM (top of the series),-54.8% (inactive)
same,"activity change, positive = activation",[4]; at 92.4 µM (top of the series),-70.8% (inactive)
same,Potency,[7],inactive
same,Potency,[9],49 µM (active)
same,Potency,[12],inactive
same,Potency,[15],inactive
same,Potency,[17],inactive
